Source: PubChem BioAssay

target: Voltage-gated potassium channel subunit beta-2 (Rattus norvegicus) (UniProt P62483); assay: enhancers of rat Kvbeta2 NADPH turnover – biochemical, NADPH fluorescence, primary screen (AID 623); settings: Recombinant KvBeta, NADPH fluorescence decrease slope, 10 min; at 10 µM; stronger effect = lower value;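 also: fluorescence intensity change per second fitted from 20 to 320 s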
Sequence (P62483 whole entry, looked up): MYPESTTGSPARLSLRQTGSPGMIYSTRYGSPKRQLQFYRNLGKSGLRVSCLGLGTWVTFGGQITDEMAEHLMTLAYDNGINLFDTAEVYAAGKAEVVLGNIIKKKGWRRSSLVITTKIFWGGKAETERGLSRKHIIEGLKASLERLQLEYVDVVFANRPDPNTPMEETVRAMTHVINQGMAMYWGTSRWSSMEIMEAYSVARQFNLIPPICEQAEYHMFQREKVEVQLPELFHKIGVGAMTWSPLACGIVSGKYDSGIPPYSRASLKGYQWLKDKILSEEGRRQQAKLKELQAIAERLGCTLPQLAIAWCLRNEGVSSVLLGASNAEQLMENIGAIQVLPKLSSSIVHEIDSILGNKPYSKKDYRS

NADPH fluorescence slope, inactive:
COc1ccc(N(CC(=O)N2CCN(Cc3ccc4c(c3)OCO4)CC2)S(C)(=O)=O)cc1OC -1.7e-05
CNC(=O)CN(C#N)c1nc(N(C)C)nc(N(C)C)n1 -2.5e-05
COc1cccc(-n2c(C)nc3c(cnn3-c3ccc(C)cc3)c2=O)c1 2.9e-06
Cc1ccccc1-c1nc(CN2CCC(C(=O)NCCCN3CCOCC3)CC2)c(C)o1 6.2e-05
Cc1nc2cc(NC(=O)N3CC4(C)CC3CC(C)(C)C4)ccc2n1C (stereo not given) -8.2e-05
CS(=O)(=O)N(CC(=O)N1CCN(c2cccc(Cl)c2)CC1)C1CCCCC1 -4.3e-05
CC(C)(C)n1ncc2c(=O)n(CC(=O)NCCc3ccccc3)cnc21 1.3e-05
CCCCc1cc(=O)oc2cc(C)cc(OC(C)C(=O)O)c12 (stereo not given) -1e-05
CC(C)(C)c1ccccc1NC(=O)c1cccnc1 -2.2e-05
Cc1cc(-c2ccccc2)c2nncn2n1 -1.4e-05
Cc1ccc(-c2nnn(CC(=O)N(CC(=O)NCC3CCCO3)c3ccccc3)n2)o1 (stereo not given) -1.6e-05
C=CCSc1nnc(-c2ccccc2NC(C)=O)c(=O)[nH]1 -0.000277
Cn1c(=O)c2c(nc(SCC(=O)NCc3ccc4c(c3)OCO4)n2Cc2ccccc2)n(C)c1=O -3.8e-05
COc1cc(C(=O)N2CCC(c3nc(-c4cccnc4)no3)CC2)cc(OC)c1OC -1.2e-05
CC1CCc2nc(NC(=O)CN3CCN(Cc4ccc5c(c4)OCO5)CC3)sc2C1 (stereo not given) -6.2e-05
O=C(CCCn1c(=O)c2sccc2n(Cc2ccc(F)cc2)c1=O)NCc1ccco1 -2.1e-06
Cc1ccc2cc(CN(CC(C)C)C(=O)C3CCCO3)c(=O)[nH]c2c1 (stereo not given) 6.7e-05
CCOc1ccc(C(=O)N(CN2CCCC2=O)c2ccc(C)cc2)cc1 -5.9e-05
CCCCCc1c(O)c2ccccc2[nH]c1=O -9.6e-05
CC1CCN(S(=O)(=O)c2ccc(NC(=O)CSc3nnnn3C)cc2)CC1 -3.1e-05
O=C(c1nc2n(n1)C(c1ccc(Cl)cc1)C=C(c1ccccc1)N2)N1CCOCC1 (stereo not given) -1.6e-06
Cc1nc2cccc(C(=O)NC3CCCCC3)c2o1 -1.2e-05
COc1ccccc1-c1nnc2sc(-c3ccc(N(C)C)cc3)nn12 1.2e-05
O=C(Nc1cccc(C(F)(F)F)c1)c1cccnc1N1CCCC1 2.1e-05
CCNC(=O)C1CC(=O)N(Cc2ccc3c(c2)OCO3)C(=Nc2ccc(OCC)cc2)S1 (stereo not given) 1.7e-05
